Laboratory results: PubChem BioAssay

System: Fibrinogen (Alexa647-labelled)
Assay: Alexa647-fibrinogen binding to printed small molecules – biochemical, small-molecule microarray, 635/667 nm fluorescence, artefact control for SMM control-protein annotation, profiling panel (AID 1131);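 further: z-score merges 667 nm fluorescence with per-spot signal-to-noise over triplicate slides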
Settings: fibrinogen-A647 binding fluorescence, higher = more signal

Row | SMILES | composite z-score
1 | NCCCCCNC(=O)[C@@H]1C[C@@H]2C(=O)N3CCC[C@H]3C(=O)N2[C@@H]1c1cccc(OCCO)c1 | 0.974
2 | C=CC[C@]1(C(=O)NCc2ccccc2)N=C(c2ccc(OCCCO)cc2)O[C@H]1c1ccccc1 | 0.632
3 | COCCOC(=O)N1C(=O)[C@@]2(c3cc(C#CCNC(N)=O)ccc31)[C@H](c1ccc(O)cc1)N1[C@H](c3ccccc3)[C@H](c3ccccc3)OC(=O)[C@H]1[C@@H]2C(=O)N1CCCCCCC1 | 0.606
4 | O=C1[C@H]2[C@H]3[C@H](O)[C@H](O)CC(=NO[C@@H]4O[C@H](CO)[C@@H](O)[C@H](O)[C@H]4O)[C@@H]3CC[C@H]2C(=O)N1Cc1ccc2c(c1)OCO2 | 0.78
5 | O=C1[C@H]2[C@H]3[C@H](O)[C@H](O)CC(=NOCc4ccccc4)[C@@H]3CC[C@H]2C(=O)N1C1CCCCC1 | -0.303
6 | O=C1[C@H]2[C@H]3[C@H](O)[C@H](O)CC(=NO[C@@H]4O[C@H](CO)[C@@H](O)[C@H](O)[C@H]4O)[C@H]3CC[C@H]2C(=O)N1Cc1ccc2c(c1)OCO2 | 0.762
7 | O=C(NN=C1C[C@@H](O)[C@@H](O)[C@@H]2[C@@H]3C(=O)N(c4cccc(Oc5ccccc5)c4)C(=O)[C@@H]3CC[C@H]12)OCc1ccccc1 | 0.906
8 | CC(C)CON=C1C[C@@H](O)[C@@H](O)[C@@H]2[C@@H]3C(=O)N([C@@H](C)c4ccccc4)C(=O)[C@@H]3CC[C@H]12 | 0.951
9 | CC(=O)O[C@H]1C2=C(C(=O)[C@@H]3O[C@@H]31)[C@H]1C(C)O[C@@H]2[C@@]23C(=O)[C@@H]4O[C@@H]4[C@@H](O)C2=CO[C@H](C)[C@@H]13 (stereo partly specified) | -0.735
10 | CC(C)(C)N1C(=O)[C@H]2[C@H]3[C@H](O)[C@H](O)CC(=NOCc4ccccc4)[C@@H]3CC[C@H]2C1=O | 0.921
11 | O=C1[C@H]2[C@H]3[C@H](O)[C@H](O)CC(=NOC[C@@H](O)COCc4ccco4)[C@H]3CC[C@H]2C(=O)N1c1cccc(Oc2ccccc2)c1 | -1.32
12 | CC(C)=CCCC(C)=CCON=C1C[C@@H](O)[C@@H](O)[C@@H]2[C@@H]3C(=O)N(C[C@@H]4CCCO4)C(=O)[C@@H]3CC[C@@H]12 | 0.971
13 | Cc1ccc(S(=O)(=O)N[C@@H]2COC(=O)[C@H](C)COC(=O)CC=C[C@H]2C)cc1 | -0.305
14 | CCc1cc2c(nc1CC)CCN(CCC(C)=NO[C@@H](C)c1cc(-c3c(C)cc(C)cc3C)no1)C2 | 0.397
15 | CC(=O)OC[C@H]1O[C@@H](ON=C(C)CCN2CCc3nc(-c4ccccc4)c(-c4ccccc4)cc3C2)[C@H](OC(C)=O)[C@@H](OC(C)=O)[C@@H]1OC(C)=O | 0.867
16 | Cc1ccc(S[C@]2(C(=O)NCC(F)(F)F)CC(=O)N(Cc3ccccc3Cl)[C@@H]2c2ccc(CO)cc2I)cc1 | -0.563
17 | CO[C@@H]1COC(=O)CC=C[C@@H](C)COC(=O)[C@H](COCc2ccccc2)NC(=O)CC=C[C@H]1C | -1.55
18 | O[C@@H](Cc1ccccc1)[C@H]1C2C=CCCC(c3ccccc3)=C2CN1Cc1cccc(Cl)c1 (stereo partly specified) | 0.43

Row | SMILES | composite z-score
19 | CC(=O)OC[C@H]1O[C@H](CCON=C[C@@H](C)[C@H](OCc2ccccc2)C(C)C)C=C[C@@H]1OC(C)=O | 0.797
20 | CC1(C)OCC(C(O)C2=CCCCC2=O)CO1 (stereo unspecified) | 0.945
21 | CO[C@@H]1COC(=O)CC=C[C@@H](C)[C@@H]2C=C[C@H](O)[C@@H](COC(=O)[C@H](C)NC(=O)CC=C[C@H]1C)O2 | -0.734
22 | CCCCCN1CC=CC23O[C@@H]4C=CCOC(=O)[C@@H]4[C@H]2C(=O)N(CCCCCCO)[C@@H]3C1=O (stereo partly specified) | -1.04
23 | COCCCNC(=O)[C@@]1(C)c2ccccc2C(=O)N(Cc2ccc(OC(F)(F)F)cc2)[C@H]1c1ccc(CO)cc1 | -1.75
24 | CC(C)[C@@H](OCc1ccccc1)[C@H](C)C=NO[C@H](C)c1cn([C@H](CO)Cc2ccccc2)nn1 | 0.286
25 | c1ccc(C2NCCc3c2[nH]c2ccccc32)cc1 (stereo unspecified) | -1.82
26 | O=C1NC(=O)C2C1C=CC(C(O)Cc1ccccc1)N2Nc1ccccn1 (stereo unspecified) | 0.353
27 | CCOC(=O)[C@H](Cc1ccccc1)NC(=O)CCC1CC(OC(=O)NCCc2ccc(F)cc2)CC2(CCCC(COC(=O)NCC(c3ccccc3)c3ccccc3)O2)O1 (stereo partly specified) | 0.7
28 | COCCOC(=O)N1C(=O)[C@@]2(c3cc(C#Cc4ccc(OC)cc4)ccc31)[C@H](C(=O)N1CCN(c3ncccn3)CC1)[C@H]1C(=O)O[C@H](c3ccccc3)[C@H](c3ccccc3)N1[C@@H]2c1ccc(OCCO)cc1 | 0.274
29 | CC(=O)OC[C@H]1O[C@@H](ON=C[C@@H](C)[C@H](OCc2ccccc2)C(C)C)[C@H](OC(C)=O)[C@@H](OC(C)=O)[C@@H]1OC(C)=O | -0.562
30 | COC(=O)CC=C[C@@H](C)[C@@H](C=NO[C@H](C)c1cn([C@@H]2COC[C@H]2O)nn1)OC | -0.0974
31 | CC(CCN1CCc2nc(-c3ccccc3)c(-c3ccccc3)cc2C1)=NOC(C)CN1CCCCc2nc(C)c(C)cc21 (stereo unspecified) | 0.845
32 | CC(=O)OC[C@H]1O[C@H](C#CCCCc2ccccc2)C=C[C@@H]1OC(C)=O | 0.735
33 | CCOc1ccc(N2C(=O)/C(=C/C=C/c3ccccc3OC)S(=O)(=O)C2c2cccc([N+](=O)[O-])c2)cc1 (stereo unspecified) | 0.441
34 | COC(=O)[C@@H]1N=C(c2ccc(OCCCO)cc2)O[C@@H]1c1ccccc1N=[N+]=[N-] | 0.077
35 | CCN1C(=O)[C@H]2[C@H]3[C@H](O)[C@H](O)CC(=NOC(C)CN4CCCCc5nc(C)c(C)cc54)[C@@H]3CC[C@H]2C1=O (stereo partly specified) | -0.323
36 | CC(C)(C)OC(=O)CC[C@]1(C(N)=O)COC(c2ccc(OCCCO)cc2)=N1 | 0.29
